In PubChem BioAssay (Tox21):
Calls of active or inactive are those of the source. Entries that show only a call come without a potency. Calls follow the shape of the dose curve; as a rule, active = well fitted cell-killing curve with a large enough effect in the repeat runs; inconclusive = weak or mixed curves, or effect the other way; inactive = flat fitted curve, though single readings scatter.

test: qHTS assay to identify small molecule HDAC inhibitors - cell viability counter screen (AID 1259365); settings: HCT-116 viability, CellTiter-Glo ATP luminescence, 2 h; series mostly up to 92.4 µM; also: nearly all actives have a fitted effect of over 50% in size
From the text: U.S. Tox21 Program National Center for Advancing Translational Sciences [NCATS] NIH Chemical Genomics Center [NCGC] U.S. Environmental Protection Agency [EPA] National Institutes of Environmental Health Sciences [NIEHS] National Toxicology Program [NTP] U.S. Food and Drug Administration [FDA] Tox21 Assay Overview: Histone deacetylases (HDACs) are a group of epigenetic enzymes that regulate gene expression by histone deacetylation. HDACs are capable of introducing epigenetic modifications and such aberrations contribute to the onset and progression of several human diseases, thus making HDACs a popular therapeutic target. For identifying endogenous class I/II HDAC inhibitors a homogenous, luminogenic HDAC I/II cell based assay was used to measure the relative activity of class I and II HDACs from cells. Wild type HCT-116 cells were used to screen Tox21 compound libraries for identifying class I/II HDAC inhibitors.
Tox21 Assay Protocol Summary: HCT-116 cells were dispensed at 1,500 per well in 5uL of culture medium into white solid bottom 1536-well plates (Greiner Bio-One, Monroe, NC) using a Multidrop Combi (Thermo Scientific, Waltham, MA) dispenser. The assay plates were incubated at 37 C and 5% CO2 for an overnight, and then 23nL of compounds dissolved in DMSO and positive control were transferred using a Pintool station (Wako, San Diego, CA). The assay plates were incubated at 37C and 5% CO2 for 2hr. After compound treatment, 4uL of CellTiter-Glo reagent (Promega Corporation, Madison, WI) was added to each well of the assay plates using Flying Reagent Dispenser (FRD, Aurora Discovery, San Diego, CA) and incubated the assay plates at room temperature for 30min. The luminescence signal was quantified using a ViewLux plate reader (Perkin Elmer, Shelton, CT).

Row | Structure (SMILES) | Potency
1 | CC1(C)C(=O)N(Cl)C(=O)N1Cl | inactive
2 | O=C(NCC1CCCCN1)c1cc(OCC(F)(F)F)ccc1OCC(F)(F)F (stereo not given) | inactive
3 | COC(=O)OC | inactive
4 | Cc1cc(C)c(O)c(C)c1 | inactive
5 | O=C(O)C1=NN(c2ccc(S(=O)(=O)O)cc2)C(=O)C1 | inactive
6 | CCCOC(=O)NCCCN(C)C | inactive
7 | Nc1cccc(N)n1 | inactive
8 | CCCCCCCC(=O)O | inactive
9 | CC(C)=CCC/C(C)=C/C=O | inactive
10 | CC(COCC(C)OC(=O)c1ccccc1)OC(=O)c1ccccc1 (stereo not given) | inactive
11 | C[n+]1ccn(CCO)c1 | inactive
12 | O=C1O[C@H]([C@H](O)CO)C(O)=C1O | inactive
13 | C=CC(=O)NCOCCCC | inactive
14 | Cc1cccc(C)c1[N+](=O)[O-] | inactive
15 | CCCOCC(C)O (stereo not given) | inactive
16 | CC1(C)[C@@H](O[C@H]2O[C@H](C(=O)O)[C@@H](O)[C@H](O)[C@H]2O[C@@H]2O[C@H](C(=O)O)[C@@H](O)[C@H](O)[C@H]2O)CC[C@]2(C)[C@H]3C(=O)C=C4[C@@H]5C[C@@](C)(C(=O)O)CC[C@]5(C)CC[C@@]4(C)[C@]3(C)CC[C@@H]12 | inactive
17 | CCc1cccc(CC)c1N | inactive
18 | N[C@@H](Cc1cc(I)c(Oc2ccc(O)c(I)c2)c(I)c1)C(=O)O | inactive
19 | N#CCC(=O)O | inactive
20 | O=[N+]([O-])c1ccccc1C(F)(F)F | inactive

Row | Structure (SMILES) | Potency
21 | O=C(Cl)c1ccc(C(=O)Cl)cc1 | inactive
22 | CC(C)(C)NC[C@H](O)COc1nsnc1N1CCOCC1 | inactive
23 | Cc1ncc(CO)c(CO)c1O | inactive
24 | CC1=CC(=O)CC(C)(C)C1 | inactive
25 | CC(=O)C(C)C | inactive
26 | Cc1ccc(C)c(S(=O)(=O)O)c1 | inactive
27 | OCC(O)CS (stereo not given) | inactive
28 | Cc1ccc(C(C)C)cc1 | inactive
29 | CC(=O)c1nccs1 | inactive
30 | CC(=O)OC/C=C(\C)CCC=C(C)C | inactive
31 | O=C1OC(=O)c2c(Cl)c(Cl)c(Cl)c(Cl)c21 | inactive
32 | C[Si](C)(C)N[Si](C)(C)C | inactive
33 | CC/C(C)=N/O | inactive
34 | C=CC(C)(C)C | inactive
35 | C=C(CC(=O)O)C(=O)O | inactive
36 | C1CCCNCC1 | inactive
37 | NC1CCCCC1N (stereo not given) | inactive
38 | CCc1cccc(O)c1 | inactive
39 | CCCCCCCCCCCC(=O)N(C)CC(=O)O | inactive
40 | Cc1cc(C)cc(O)c1 | inactive
